The source of these data is PubChem BioAssay (NCATS).

Where “and” joins values, the source holds several entries; their conditions need not be identical. Identical values can stand only once. Values without a mark were called inactive. Results filed as inconclusive are left out. Calls of active or inactive are those of the source. Unless noted, calls come from the whole dose curve; as a rule, active = well fitted curve in the direction sought with a large enough effect; inconclusive = small, poorly fitted or top-dose-only effect, or another doubt; inactive = no such curve, though single readings can be large; an effect the other way counts as inactive or inconclusive.

The target in test [1] is Cytochrome P450 3A4 (Homo sapiens) (UniProt P08684). In words: qHTS Assay for Inhibitors and Substrates of Cytochrome P450 3A4 (AID 884). Note: series mostly up to about 57 µM; % is set by controls: 0 for no effect and ±100 for the full control effect; nearly all actives have a fitted effect of over 50% in size. In short, it runs like this:
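Luminescent readout of luciferin produced by CYP3A4 (20 nM) dealkylation of Luciferin-PPXE, 25 uM (its KM). NADPH-driven reaction ran 60 min at RT after 10 min compound preincubation; data scaled to 57 uM ketoconazole as 100% inhibition.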
In general terms: In qHTS, concentration-response curves come from the screen itself.

The nature of test [2]: Cell Viability - LYMP2-001 (AID 921).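 Note: series mostly up to about 92 µM; cells exposed to compound for 24 h at 37 °C; 0% = DMSO only and full inhibition = tetraoctylammonium bromide control wells; nearly all actives have a fitted effect of over 70% in size.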 In short, it runs like this:
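A lymphoblastoid cell line of human origin was treated with library compounds across a concentration series for 24 hours, and viable cell number was estimated from ATP-driven luciferase light output. Hill modeling gave AC50.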

The nature of test [3]: MultiTox-Fluor Cytotoxicity Assay - LYMP1-001 - Live Cells (AID 947).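 Note: 0% = DMSO only and full inhibition = tetraoctylammonium bromide control.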
The nature of test [4]: Cell Viability - LYMP2-010 (AID 981).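 Note: cells exposed to compound for 24 hours at 37 °C; % is set by controls: 0 for no effect and ±100 for the full control effect; nearly all actives have a fitted effect of over 55% in size.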 The procedure, abridged: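 This 24 hr viability screen uses LYMP2-010 lymphoblastoid cells, quantifies ATP via luciferase luminescence, and derives AC50 from Hill fits of qHTS concentration-response data.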
Test [5] in a line: Cell Viability - LYMP2-012 (AID 982).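 Note: cellular ATP by luciferase luminescence where a drop means cytotoxicity; cells exposed to compound for one day before reading; 0% = DMSO only and full loss = 92 µM tetraoctylammonium bromide; nearly all actives have a fitted effect of over 55% in size.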
Test [6] is described as follows: Cell Viability - LYMP2-016 (AID 984).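 Note: cells exposed to compound for 24 hours at 37 °C; % is set by controls: 0 for no effect and ±100 for the full control effect; nearly all actives have a fitted effect of over 55% in size.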 In short, it runs like this: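 Concentration-dependent ATP depletion measured in LYMP2-016 lymphoblastoid cells, 24 h, 37 C; luciferase-based luminescent detection; Hill-equation AC50.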
Test [7] can be described thus: Cell Viability - LYMP2-024 (AID 988).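 Note: plate controls were DMSO only for no effect and 92 µM tetraoctylammonium bromide for full effect; nearly all actives have a fitted effect of over 60% in size.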 The procedure, abridged:
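Cells at 2500 per well received compound for 24 hr after a 5 hr settling period. Viability was scored by CellTiter-Glo luminescence, with AC50 from Hill fits.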

Test [8] deals with Peroxisome proliferator-activated receptor gamma (Homo sapiens) (UniProt P37231). In words: qHTS assay for small molecule agonists of peroxisome proliferator-activated receptor gamma signaling (AID 588536; active = well fitted curve in the direction sought with a large enough effect in the signal ratio, with a control signal flat, not every such curve was filed as active; the % refers to the signal ratio;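 note: 0% = DMSO basal wells and 100% = rosiglitazone at 2 µM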). The procedure, abridged:
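Compound treatment: 16 h, 37 C, HEK293 GeneBLAzer cells. Detection: CCF4, 2 h RT. Values: Hill-fit EC50, efficacy as % of 2 uM rosiglitazone.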

The target of test [9] is Retinoic acid receptor RXR-alpha (Homo sapiens) (UniProt P19793). In words: qHTS assay for small molecule agonists of retinoid X receptor alpha signaling (AID 588544; calls by dose curve;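 note: 0% = DMSO basal wells and 100% = reference agonist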).
Sequence of Retinoic acid receptor RXR-alpha (Homo sapiens) (P19793 whole entry, looked up): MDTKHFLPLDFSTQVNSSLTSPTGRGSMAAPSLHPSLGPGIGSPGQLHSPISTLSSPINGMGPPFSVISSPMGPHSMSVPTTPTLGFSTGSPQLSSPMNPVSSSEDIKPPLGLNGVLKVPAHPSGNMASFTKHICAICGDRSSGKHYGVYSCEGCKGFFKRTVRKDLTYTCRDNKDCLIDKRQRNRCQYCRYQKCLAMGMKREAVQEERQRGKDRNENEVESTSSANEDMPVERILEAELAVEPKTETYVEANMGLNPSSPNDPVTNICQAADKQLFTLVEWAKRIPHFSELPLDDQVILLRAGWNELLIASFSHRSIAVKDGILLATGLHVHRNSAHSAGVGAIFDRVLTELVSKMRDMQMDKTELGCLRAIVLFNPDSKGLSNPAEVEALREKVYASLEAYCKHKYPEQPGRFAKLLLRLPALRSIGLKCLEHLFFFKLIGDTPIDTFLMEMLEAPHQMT
Test [10] concerns the target Thyroid hormone receptor beta (Homo sapiens) (UniProt P10828). Nature of the test: qHTS assay for small molecule antagonists of thyroid hormone receptor beta signaling (AID 588547; active = well fitted inhibition curve with a large enough effect in the signal ratio, with a control signal flat, not every such curve was filed as active; the % refers to the signal ratio;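 note: cells stimulated with 0.4 nM T3 agonist during compound exposure; series mostly up to about 77 µM; % is set by controls: 0 for no effect and ±100 for the full control effect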). Conditions: TR-UAS-bla HEK293, beta-lactamase ratio, antagonist mode, 18 h. In short, it runs like this:
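TR-UAS-bla GripTite HEK293 cells in 2% charcoal/dextran FBS medium were preincubated 4 h at 37 C, given compound (0.59 nM to 92 uM) plus 0.4 nM T3 (final) for 18 h, then CCF4 for 2 h at RT; Hill fit gave IC50.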

Test [11] can be described thus: qHTS assay for small molecule activators of the p53 signaling pathway (AID 651743; active = well fitted activation curve with a large enough effect in the signal ratio, not every such curve was filed as active; the % refers to the signal ratio; note: series mostly up to about 92 µM; % of control where 0% means no effect). As to conditions: HCT-116 p53RE-bla, beta-lactamase FRET ratio, 16 h; activation: active compounds read high. The procedure, abridged: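 Here HCT-116 cells with an integrated p53-responsive beta-lactamase gene were incubated with compounds (16 hours, 37 C) after a 5-hour plating period; beta-lactamase activity was detected as fluorescence intensity via B/G FRET substrate.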

Test [12] addresses Tumor necrosis factor (Homo sapiens) (UniProt P01375). Nature of the test: qHTS assay to identify small molecules that stimulate Tumor Necrosis Factor-alpha (TNF-alpha) secretion (AID 651757; active = well fitted curve in the direction sought with a large enough effect in the signal ratio; the % refers to the signal ratio; note: 0% is about no effect). The procedure, abridged: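 Using 3000 THP-1 cells per well, compounds and controls were applied for 17 hrs at 37 C. Detection followed with two labeled anti-TNF-alpha antibodies (cryptate donor, XL665 acceptor) for 3 hr at room temperature, measured by TR-FRET.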

Test [13] in a line: qHTS assay for environmental chemicals that activate the Aryl hydrocarbon Receptor (AhR) signaling pathway (AID 651777). Note: % of control where 0% means no effect; nearly all actives have a fitted effect of over 15% in size. As to conditions: 1A2-DRE human hepatoma cells, luciferase, 24 h; activation: active compounds read high. The procedure, abridged:
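Concentration–response screening used 1,200 1A2-DRE cells per well, 24 hr compound exposure (37 C, 5% CO2), and One-Glo luminescence as the AhR-driven CYP1A2 reporter signal.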

Test [14] concerns the target Nuclear receptor ROR-gamma (Homo sapiens) (UniProt P51449). Nature of the test: qHTS assay for small molecule antagonists of the retinoid-related orphan receptor gamma (ROR-gamma) signaling pathway (AID 651802).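 Note: luciferase reporter luminescence driven by ROR response element; series mostly up to about 92 µM; % is set by controls: 0 for no effect and ±100 for the full control effect; nearly all actives have a fitted effect of over 60% in size.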 The procedure, abridged: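 Doxycycline-induced reporter activity in engineered CHO cells (TET-inducible ROR, RORE-LUC) was measured by luminescence after 16hr compound exposure at 37C.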

Test [15] in a line: qHTS assay for small molecule antagonists of the retinoid-related orphan receptor gamma (ROR-gamma) signaling pathway - cell viability counter screen (AID 720652; active = well fitted curve in the direction sought with a large enough effect in the repeat runs; an effect the other way counts as inactive or inconclusive;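 note: series mostly up to about 92 µM; compound exposure lasted 16 hr before ATP read; % is set by controls: 0 for no effect and ±100 for the full control effect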). The procedure, abridged: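 ATP-based viability readout in the ROR-gamma reporter CHO cells after 16 hr compound exposure under doxycycline induction.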
Test [16] concerns the target Nuclear receptor subfamily 1 group I member 2 (Rattus norvegicus) (UniProt Q9R1A7). Nature of the test: qHTS assay for small molecule activators of the rat pregnane X receptor (rPXR) signaling pathway (AID 651751; call rule not given here; note: 0% is about no effect). As to conditions: rPXR reporter cells, luciferase (One-Glo), 24 h.
For test [17], the target named is Estrogen receptor (Homo sapiens) (UniProt P03372). Nature of the test: qHTS assay for small molecule antagonists of estrogen receptor alpha signaling (AID 588513; active = well fitted curve in the direction sought with a large enough effect in the signal ratio, with a control signal flat, not every such curve was filed as active; the % refers to the signal ratio; note: % is set by controls: 0 for no effect and ±100 for the full control effect). The procedure, abridged: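 Antagonist-mode qHTS in ER-alpha-UAS-bla HEK 293 cells: compound titration, 0.5nM estradiol for 18 h, CCF4 fluorescence, Hill-derived IC50.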
Sequence of Estrogen receptor (Homo sapiens) (P03372 whole entry, looked up): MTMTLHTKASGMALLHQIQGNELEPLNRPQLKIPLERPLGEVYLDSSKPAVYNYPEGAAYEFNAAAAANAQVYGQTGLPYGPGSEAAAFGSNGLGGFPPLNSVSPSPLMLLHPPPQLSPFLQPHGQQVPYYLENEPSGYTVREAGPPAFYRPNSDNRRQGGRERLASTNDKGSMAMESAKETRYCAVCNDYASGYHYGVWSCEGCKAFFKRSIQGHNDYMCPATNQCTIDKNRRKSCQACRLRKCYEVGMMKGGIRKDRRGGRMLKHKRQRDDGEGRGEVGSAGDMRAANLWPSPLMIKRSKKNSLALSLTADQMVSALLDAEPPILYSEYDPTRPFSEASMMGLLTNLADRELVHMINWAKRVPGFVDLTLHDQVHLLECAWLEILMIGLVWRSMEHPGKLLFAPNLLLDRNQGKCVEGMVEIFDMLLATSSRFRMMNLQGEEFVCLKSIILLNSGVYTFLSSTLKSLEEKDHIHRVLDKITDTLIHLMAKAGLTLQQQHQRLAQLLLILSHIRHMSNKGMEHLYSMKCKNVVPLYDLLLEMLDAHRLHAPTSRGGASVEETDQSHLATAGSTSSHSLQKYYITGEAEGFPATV
Test [18] shares this target. Nature of the test: qHTS assay for small molecule agonists of estrogen receptor alpha signaling (AID 588514; calls by dose curve; note: nearly all actives have a fitted effect of over 70% in size; note: potency is the fitted concentration of half-maximal effect;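 for activation: 0% = vehicle only and 100% = reference agonist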). The procedure, abridged:
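Fluorescence from CCF4 cleavage reports ER-alpha-driven beta-lactamase expression in HEK 293 cells treated 18 hrs at 37 C. Data normalized to 17-beta-estradiol (20 nM) and DMSO, fitted to Hill equation.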

The target in test [19] is Glucocorticoid receptor (Homo sapiens) (UniProt P04150). Nature of the test: qHTS assay for small molecule agonists of glucocorticoid receptor signaling (AID 588532; active = well fitted curve in the direction sought with a large enough effect in the signal ratio, with a control signal flat; the % refers to the signal ratio;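 note: 100% = dexamethasone at 0.1 µM and 0% = DMSO only wells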). As to conditions: HeLa MMTV-bla, beta-lactamase ratio, agonist, 18 h; active compounds read high; percent of dexamethasone control, DMSO zero. In short, it runs like this:
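MMTV-bla HeLa, beta-lactamase reporter; medium with 1% charcoal/dextran-stripped FBS; cpds up to 92 uM, 18 h, 37 C; CCF4 readout 460/530 nm; Hill fit → EC50, efficacy vs 0.1 uM dexamethasone = 100%.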

Test [20] shares this target. In words: qHTS assay for small molecule antagonists of glucocorticoid receptor signaling (AID 588533; active = well fitted inhibition curve with a large enough effect in the signal ratio, with a control signal flat, not every such curve was filed as active; the % refers to the signal ratio;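 note: cells stimulated with 2 nM dexamethasone as agonist; % is set by controls: 0 for no effect and ±100 for the full control effect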). The procedure, abridged:
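Antagonist-mode qHTS: compound titrations added to GRE-bla HeLa cells, then dexamethasone 2 nM final; 18 h, 37 C. CCF4 FRET fluorescence normalized to dexamethasone and DMSO; IC50 from Hill fit.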

Sequence of Tumor necrosis factor (Homo sapiens) (P01375 whole entry, looked up): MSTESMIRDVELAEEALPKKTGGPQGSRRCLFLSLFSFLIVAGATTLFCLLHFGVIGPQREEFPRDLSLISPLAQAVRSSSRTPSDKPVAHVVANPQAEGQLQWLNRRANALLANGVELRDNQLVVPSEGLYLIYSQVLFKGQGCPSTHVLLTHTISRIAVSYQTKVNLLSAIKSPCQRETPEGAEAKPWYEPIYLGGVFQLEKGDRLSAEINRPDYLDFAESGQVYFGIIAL
Sequence of Nuclear receptor subfamily 1 group I member 2 (Rattus norvegicus) (Q9R1A7 whole entry, looked up): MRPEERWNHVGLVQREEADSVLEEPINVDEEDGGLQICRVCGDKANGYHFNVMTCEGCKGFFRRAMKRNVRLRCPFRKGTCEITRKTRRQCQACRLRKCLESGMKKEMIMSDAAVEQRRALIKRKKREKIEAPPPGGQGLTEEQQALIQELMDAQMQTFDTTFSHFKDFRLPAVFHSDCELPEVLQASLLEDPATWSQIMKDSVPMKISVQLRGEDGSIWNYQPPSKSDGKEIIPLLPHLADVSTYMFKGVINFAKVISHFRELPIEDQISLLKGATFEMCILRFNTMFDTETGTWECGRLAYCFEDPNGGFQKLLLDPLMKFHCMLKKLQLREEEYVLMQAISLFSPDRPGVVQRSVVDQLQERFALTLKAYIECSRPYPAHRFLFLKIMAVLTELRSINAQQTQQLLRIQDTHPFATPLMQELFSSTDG
Sequence of Cytochrome P450 3A4 (Homo sapiens) (P08684 whole entry, looked up): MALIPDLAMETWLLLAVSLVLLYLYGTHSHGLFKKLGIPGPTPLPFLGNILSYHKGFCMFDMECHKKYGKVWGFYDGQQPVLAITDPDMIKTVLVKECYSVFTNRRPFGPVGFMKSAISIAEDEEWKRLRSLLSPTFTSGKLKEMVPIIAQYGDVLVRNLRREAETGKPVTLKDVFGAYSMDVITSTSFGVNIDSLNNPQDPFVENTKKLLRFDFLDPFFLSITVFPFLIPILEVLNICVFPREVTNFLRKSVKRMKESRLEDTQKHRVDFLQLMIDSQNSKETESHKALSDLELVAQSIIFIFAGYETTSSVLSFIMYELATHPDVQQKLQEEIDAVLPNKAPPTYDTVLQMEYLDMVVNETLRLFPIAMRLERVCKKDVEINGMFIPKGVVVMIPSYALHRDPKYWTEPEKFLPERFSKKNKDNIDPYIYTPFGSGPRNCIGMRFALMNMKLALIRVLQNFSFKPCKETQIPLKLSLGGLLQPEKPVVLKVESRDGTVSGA
Sequence of Nuclear receptor ROR-gamma (Homo sapiens) (P51449 whole entry, looked up): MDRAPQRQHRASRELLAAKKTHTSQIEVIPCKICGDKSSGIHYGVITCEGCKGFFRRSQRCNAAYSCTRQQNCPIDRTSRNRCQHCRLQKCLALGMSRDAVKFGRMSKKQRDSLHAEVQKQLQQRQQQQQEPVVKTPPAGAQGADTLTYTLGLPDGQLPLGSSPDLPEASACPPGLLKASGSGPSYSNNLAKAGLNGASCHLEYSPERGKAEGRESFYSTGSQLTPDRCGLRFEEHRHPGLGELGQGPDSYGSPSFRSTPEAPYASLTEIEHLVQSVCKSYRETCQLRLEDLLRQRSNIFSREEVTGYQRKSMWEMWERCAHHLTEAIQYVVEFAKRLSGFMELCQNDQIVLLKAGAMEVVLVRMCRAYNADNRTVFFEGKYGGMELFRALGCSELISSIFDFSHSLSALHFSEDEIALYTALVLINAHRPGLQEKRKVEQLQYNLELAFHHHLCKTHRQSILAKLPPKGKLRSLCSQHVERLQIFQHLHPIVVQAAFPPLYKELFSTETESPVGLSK
Sequence of Thyroid hormone receptor beta (Homo sapiens) (P10828 whole entry, looked up): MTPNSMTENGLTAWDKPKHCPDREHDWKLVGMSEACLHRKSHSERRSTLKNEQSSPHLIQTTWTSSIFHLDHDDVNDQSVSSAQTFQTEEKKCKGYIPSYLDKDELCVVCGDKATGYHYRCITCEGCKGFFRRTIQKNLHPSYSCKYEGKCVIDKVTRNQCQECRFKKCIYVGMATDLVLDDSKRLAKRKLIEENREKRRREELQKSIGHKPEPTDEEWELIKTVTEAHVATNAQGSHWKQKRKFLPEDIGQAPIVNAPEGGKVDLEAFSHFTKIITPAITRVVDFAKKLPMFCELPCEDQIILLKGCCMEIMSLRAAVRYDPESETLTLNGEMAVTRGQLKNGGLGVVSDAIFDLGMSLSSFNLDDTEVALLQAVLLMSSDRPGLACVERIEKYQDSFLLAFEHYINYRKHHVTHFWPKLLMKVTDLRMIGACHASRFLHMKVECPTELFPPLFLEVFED
Sequence of Glucocorticoid receptor (Homo sapiens) (P04150 whole entry, looked up): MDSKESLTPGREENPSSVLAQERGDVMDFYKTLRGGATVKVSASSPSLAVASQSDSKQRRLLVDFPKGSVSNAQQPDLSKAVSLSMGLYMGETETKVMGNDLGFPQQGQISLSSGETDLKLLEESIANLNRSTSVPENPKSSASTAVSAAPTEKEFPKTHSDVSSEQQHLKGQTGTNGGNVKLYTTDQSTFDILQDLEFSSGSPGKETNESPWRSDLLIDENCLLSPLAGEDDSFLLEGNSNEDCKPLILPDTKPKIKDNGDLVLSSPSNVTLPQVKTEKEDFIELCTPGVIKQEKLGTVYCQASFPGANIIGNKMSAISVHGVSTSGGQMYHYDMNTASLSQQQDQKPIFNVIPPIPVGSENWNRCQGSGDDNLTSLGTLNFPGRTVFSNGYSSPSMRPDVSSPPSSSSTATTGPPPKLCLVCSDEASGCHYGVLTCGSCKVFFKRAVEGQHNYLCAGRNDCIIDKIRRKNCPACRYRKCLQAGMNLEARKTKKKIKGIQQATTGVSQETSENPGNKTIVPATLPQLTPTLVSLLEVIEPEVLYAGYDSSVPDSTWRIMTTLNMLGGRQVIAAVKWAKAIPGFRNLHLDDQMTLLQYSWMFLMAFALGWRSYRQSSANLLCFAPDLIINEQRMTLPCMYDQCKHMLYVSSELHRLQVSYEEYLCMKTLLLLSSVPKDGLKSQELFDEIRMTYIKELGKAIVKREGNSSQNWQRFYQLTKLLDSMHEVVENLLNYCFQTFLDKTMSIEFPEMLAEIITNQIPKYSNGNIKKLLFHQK
Sequence of Peroxisome proliferator-activated receptor gamma (Homo sapiens) (P37231 whole entry, looked up): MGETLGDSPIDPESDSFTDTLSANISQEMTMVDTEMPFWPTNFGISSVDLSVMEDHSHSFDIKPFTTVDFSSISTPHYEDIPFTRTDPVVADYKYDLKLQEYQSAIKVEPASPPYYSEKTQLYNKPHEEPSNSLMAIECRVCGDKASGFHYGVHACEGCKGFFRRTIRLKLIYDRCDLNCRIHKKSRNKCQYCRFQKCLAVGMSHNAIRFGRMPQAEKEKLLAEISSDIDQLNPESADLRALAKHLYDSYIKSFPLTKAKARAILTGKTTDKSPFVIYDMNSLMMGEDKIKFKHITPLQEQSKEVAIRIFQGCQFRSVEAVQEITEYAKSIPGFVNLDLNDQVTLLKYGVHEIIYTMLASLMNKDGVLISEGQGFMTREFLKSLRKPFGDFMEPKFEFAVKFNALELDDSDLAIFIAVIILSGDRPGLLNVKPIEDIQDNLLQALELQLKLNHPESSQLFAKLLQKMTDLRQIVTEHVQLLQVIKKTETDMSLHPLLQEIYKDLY

As for `ClC(Cl)=C(Cl)Cl`, the Potency result in [1], in test [2], in test [3], in [4], in test [5] and in [6] was “inactive” each time. The Potency entry in test [7], in test [9], in [14] and in [15] was “inactive” throughout. Also, the call in [8] and in test [12] was inactive. Moreover, in [10], the activity change % (negative = inhibition) was -10.3% and -3.55%. Besides, the activation was -0.0832% and 0.219% in test [11]; -0.882% and 0.706% in test [13]. In addition, the max response in [16] is -0.799% and 2.48%.
With `C=C(C)C#N`, the Potency result in [1], in [3], in test [4], in test [5], in test [17] and in test [9] was “inactive” each time. The Potency result in test [14] and in test [15] was “inactive” in each case. Besides, in [18], the Potency was 35.5 µM (active). For the same compound, the activity change % (negative = inhibition) in test [10] was -13.7% and -1.19%. Moreover, the activation in test [11] was -0.28% and -1.48%; in test [13], -0.895% and 0.596%. Also, the compound was classed as inactive in test [12]. Further, the max response in test [16] is 2.68% and -1.1%.
With `CC(=O)[O-].CC(=O)[O-].O.O.O.[Pb+2]`, the Potency result in test [1], in [2], in [3], in [4], in [5] and in test [6] was “inactive” each time. The Potency result in [7], in test [9] and in [15] was “inactive” throughout. In addition, the activity change % (negative = inhibition) in [10] was -0.227%. For the same compound, the compound was called inactive in test [12]. Besides, the activation in test [13] was 1.24% and 0.452%.
Consider `O=C(Cl)/C=C/C(=O)Cl`, for which the Potency result in [1], in test [2], in test [3], in [4], in test [5] and in test [6] was “inactive” each time. The Potency entry in [7], in test [17], in test [18], in test [20], in test [9] and in test [14] was “inactive” each time. The Potency entry in [15] was “inactive”. Further, the activation is 18.2% in test [19], -2.72% in test [11] and -0.935% in test [13]. For the same compound, the outcome in test [8] and in test [12] was inactive. For the same compound, the activity change % (negative = inhibition) in test [10] was 2.64%. The max response in [16] was 0.356%.
Turning to `CCN(CC)c1ccccc1`, the Potency result in test [1], in test [2], in test [3], in [4], in test [5] and in [6] was “inactive” each time. For the same compound, the Potency entry in test [7], in [17], in test [18], in [20], in test [9] and in test [14] was “inactive” throughout. For the same compound, the Potency entry in test [15] was “inactive”. Moreover, the activation in [19] was -4.16%; in test [11], 0.724%; in test [13], -0.415%. The call in [8] and in [12] was inactive. Besides, in test [10], the activity change % (negative = inhibition) was -7.69%. Further, the max response in test [16] is -0.145%.
